Source: PubChem BioAssay
Shown are actives, neighbours in structure and some others; about 19% of the full set was active somewhere.
TDP1 cell noCPT = qHTS for Inhibitors of human tyrosyl-DNA phosphodiesterase 1 (TDP1): qHTS in cells in absence of CPT | actives 15% (n = 420,000) | Potency, µM (highest dose often 46.2 µM), actives largely listed as inhibitors | DT40 Tdp1-/- hTDP1 cells, no CPT, ATP luminescence, 48 h | AID 686978, 2013; note: nearly all actives have a fitted effect of over 55% in size
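Chicken DT40 Tdp1-/- cells complemented with human TDP1, screened without camptothecin (DMSO vehicle only), 400 cells/well. Compounds pin-transferred, cells incubated at 37 °C for at least 48 hr. Growth read as ATP-dependent luminescence (CellTiter-Glo, 30 min at RT).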
HT1080 IDH1KD tx = qHTS for induction of synthetic lethality in tumor cells producing 2HG: qHTS for the HT-1080-IDH1KD cell line; HT-1080 IDH1 knockdown viability, ATP luminescence, 48 h; Potency, µM (top dose mostly 46.1 µM), most hits filed as cytotoxic; actives 2% (n = 360,000); AID 686971, 2013
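Cytotoxicity counter-line: IDH1KD HT-1080, 48 h, CellTiter-Glo. Curves classed by r2, magnitude and activity.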
HT1080NT lethal = qHTS for induction of synthetic lethality in tumor cells producing 2HG: qHTS for the HT-1080-NT fibrosarcoma cell line; Potency, µM (titrated, usually from 46.1 µM), most hits filed as cytotoxic; actives 1.6% (n = 360,000); HT-1080-NT fibrosarcoma viability, CellTiter-Glo ATP luminescence, 48 h;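 note: NT is the 2HG producing partner of a matched IDH1 knockdown line; nearly all actives have a fitted effect of over 55% in size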
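Luminescent CellTiter-Glo readout after 48 hours of compound exposure at 37 degrees C defined viability of HT-1080-NT cells. Activity was normalized to DMSO wells and cell-free media wells; concentration-response curves were fitted and assigned curve classes.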
DT40 TDP1 CPT = qHTS for Inhibitors of human tyrosyl-DNA phosphodiesterase 1 (TDP1): qHTS in cells in presence of CPT | actives 12% (n = 420,000) | Potency, µM (top dose mostly 46.2 µM), most hits filed as inhibitors | AID 686979, 2013 | chicken DT40 Tdp1-/-;hTDP1 cells + 20 nM CPT, ATP luminescence, 48 h; note: nearly all actives have a fitted effect of over 55% in size
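Chicken DT40 Tdp1-/- cells stably complemented with human TDP1 were seeded at 400 cells/well in medium containing 20 nM camptothecin, exposed to pin-transferred compounds, and grown at 37 °C for at least 48 hr. Viability was read as ATP luminescence.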
KB-3-1 tox = qHTS assay for MDR1-selective chemotherapeutics: Primary screen using the parental adenocarcinoma cell KB-3-1; KB-3-1 viability, CellTiter-Glo ATP luminescence, 72 h; actives 1.4% (n = 400,000); AID 1347075, 2019; Potency, µM (titrated, usually from 46.1 µM), actives largely listed as cytotoxic; note: nearly all actives have a fitted effect of over 60% in size
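Here the drug-naive KB-3-1 line serves as comparator for MDR sub-line selectivity; cells received compound titrations, 72 h at 37 °C, then CellTiter-Glo readout.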
KB-V1 MDR tox = qHTS assay for MDR1-selective chemotherapeutics: Primary screen using the drug-selected MDR subline cells KB-V1. KB-V1 MDR cells viability, CellTiter-Glo, 72 h. Potency, µM (series often up to 46.1 µM), most hits filed as cytotoxic. actives 3.4% (n = 400,000). AID 1347076, 2019; note: nearly all actives have a fitted effect of over 60% in size
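qHTS viability screen in drug-selected KB-V1 MDR cells: 72 h compound treatment at 37 degrees C, ATP luminescence end point.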
Numbers stand for hits; ! = not confirmed by another sample. Calls come from the whole dose curve; as a rule, active = well fitted curve in the direction sought with a large enough effect; inconclusive = small, poorly fitted or top-dose-only effect, or another doubt; inactive = no such curve, though single readings can be large; an effect the other way counts as inactive or inconclusive.

Results for COc1ccc(OCC(=O)NNC(=O)c2nn(C)c(=O)c3ccccc23)cc1 ?
TDP1 cell noCPT: inactive; HT1080 IDH1KD tx: inactive; HT1080NT lethal: inactive; DT40 TDP1 CPT: inactive; KB-3-1 tox: inactive; KB-V1 MDR tox: inactive

How did O=c1[nH]c(-c2ccncc2)nc2ccccc12 do in these assays?
TDP1 cell noCPT: inconclusive; HT1080 IDH1KD tx: inactive; HT1080NT lethal: inactive; DT40 TDP1 CPT: 21µM; KB-3-1 tox: inactive; KB-V1 MDR tox: inactive

What do the screens show for `COc1ccc(CN2COc3ccc4c(C)cc(=O)oc4c3C2)cc1`?
KB-3-1 tox: inactive; KB-V1 MDR tox: inconclusive

Results for O=C(CSc1nc2c([nH]c3ccccc32)c(=O)n1-c1ccccc1F)Nc1cccc(C(F)(F)F)c1 ?
TDP1 cell noCPT: 16µM; DT40 TDP1 CPT: 21µM; KB-3-1 tox: 15µM; KB-V1 MDR tox: inconclusive

Results for O=C1N=C2N(CCN3CCCCC3)c3ccccc3N2/C1=C\c1ccc([N+](=O)[O-])s1 ?
TDP1 cell noCPT: inconclusive; HT1080 IDH1KD tx: inactive; HT1080NT lethal: inactive; DT40 TDP1 CPT: 9.2µM; KB-3-1 tox: inactive; KB-V1 MDR tox: inactive

How did O=C(Cn1ccc2cc(S(=O)(=O)N3CCCCCC3)ccc21)NCc1cccc(Cl)c1 do in these assays?
TDP1 cell noCPT: 18µM; DT40 TDP1 CPT: inconclusive

What do the screens show for `Cc1ccc(-c2csc3n[nH]c(=S)n23)cc1`?
TDP1 cell noCPT: inactive; HT1080 IDH1KD tx: inactive; HT1080NT lethal: inactive; DT40 TDP1 CPT: inactive; KB-3-1 tox: inconclusive; KB-V1 MDR tox: 11.6µM!

What do the screens show for `CCCCCCSc1nnc(-c2cnn(-c3ccccc3)c2-n2cccc2)n1C`?
TDP1 cell noCPT: 20.6µM; HT1080 IDH1KD tx: inconclusive; HT1080NT lethal: 18.4µM; DT40 TDP1 CPT: inconclusive; KB-3-1 tox: inactive; KB-V1 MDR tox: inactive

What do the screens show for `Cc1onc(-c2ccccc2)c1C(=O)NNC(=S)NC(=O)/C=C/c1cccs1`?
TDP1 cell noCPT: 23µM; HT1080 IDH1KD tx: inconclusive; HT1080NT lethal: inconclusive; DT40 TDP1 CPT: 16µM; KB-3-1 tox: inconclusive; KB-V1 MDR tox: inconclusive

Results for Cc1ccc(CN2C(=O)C(O)(c3c(C)[nH]c4ccccc34)c3ccccc32)cc1 (configuration not stated) ?
TDP1 cell noCPT: 4.6µM; DT40 TDP1 CPT: 6.5µM; KB-3-1 tox: inactive; KB-V1 MDR tox: inactive

Results for COc1ccccc1N1CCN(c2nc(CNC(=O)c3ccc4c(c3)OCO4)nc3ccccc23)CC1 ?
TDP1 cell noCPT: 13µM; DT40 TDP1 CPT: 18µM

Results for CCN(CC)S(=O)(=O)c1cccc(NC(=O)CNc2cccc(S(=O)(=O)N3CCCC3)c2)c1 ?
TDP1 cell noCPT: 1.2µM; HT1080 IDH1KD tx: inactive; HT1080NT lethal: inactive; DT40 TDP1 CPT: 1µM

How did COc1ccc(C)cc1NC(=O)N1CCC(CN2CCOCC2)CC1 do in these assays?
TDP1 cell noCPT: inactive; DT40 TDP1 CPT: inactive

What do the screens show for `Cc1nc(C(=O)Nc2cccc(Cl)c2)nn1-c1cc(OC(C)C)c(Cl)cc1Cl`?
TDP1 cell noCPT: inconclusive; HT1080 IDH1KD tx: inactive; HT1080NT lethal: inactive; DT40 TDP1 CPT: 16µM; KB-3-1 tox: inactive; KB-V1 MDR tox: inconclusive

Results for COc1ccc(NC(=O)CCc2ccccc2)cc1NC(=O)c1ccco1 ?
TDP1 cell noCPT: inactive; HT1080 IDH1KD tx: inactive; HT1080NT lethal: inactive; DT40 TDP1 CPT: inactive; KB-3-1 tox: inactive; KB-V1 MDR tox: 7.31µM

Results for COCCN1CCC(CNCc2cn[nH]c2-c2ccc(C)c(C)c2)C1 (configuration not stated) ?
TDP1 cell noCPT: inactive; HT1080 IDH1KD tx: inactive; HT1080NT lethal: inactive; DT40 TDP1 CPT: inactive; KB-3-1 tox: inactive; KB-V1 MDR tox: inconclusive

What do the screens show for `CCOc1cc(C2c3c(oc4ccc(F)cc4c3=O)C(=O)N2Cc2ccco2)ccc1O` (configuration not stated)?
TDP1 cell noCPT: inactive; DT40 TDP1 CPT: inactive; KB-3-1 tox: inactive; KB-V1 MDR tox: inactive

What do the screens show for `CCOc1ccccc1NC(=O)C(C)N(c1ccccc1)S(C)(=O)=O` (configuration not stated)?
TDP1 cell noCPT: inconclusive; DT40 TDP1 CPT: inconclusive; KB-3-1 tox: inactive; KB-V1 MDR tox: inactive

Results for Cc1cc(C)cc(NC(=O)Nc2nnc(N(C)C3CCCCC3)s2)c1 ?
TDP1 cell noCPT: inconclusive; DT40 TDP1 CPT: 15µM; KB-3-1 tox: inactive; KB-V1 MDR tox: inactive

Results for CCCCOC(=O)c1ccc(OC(=O)c2sc3ncn(Cc4cccc(F)c4)c(=O)c3c2C)cc1 ?
TDP1 cell noCPT: inactive; DT40 TDP1 CPT: inactive; KB-3-1 tox: inactive; KB-V1 MDR tox: inactive

How did CCC(C)NC(=O)CSc1nnc(-c2ccncc2)n1-c1ccc(OC)cc1 (configuration not stated) do in these assays?
TDP1 cell noCPT: inactive; HT1080 IDH1KD tx: inactive; HT1080NT lethal: inactive; DT40 TDP1 CPT: inactive; KB-3-1 tox: inactive; KB-V1 MDR tox: inactive
